The values below come from PubChem BioAssay (NCATS).

The target of test [1] is Peroxisome proliferator-activated receptor delta (Homo sapiens) (UniProt Q03181). Put plainly: qHTS assay for small molecule agonists of peroxisome proliferator-activated receptor delta signaling (AID 588534).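 Further: 0% = DMSO basal wells and 100% = positive control agonist at 10 µM.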 An outline of the steps: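 Agonist-mode beta-lactamase reporter readout (CCF4 dye, 2 h at RT) after 18 h at 37 °C exposure to a titration; Hill-equation fitting gave EC50 and maximal response.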
Peroxisome proliferator-activated receptor delta (Homo sapiens), sequence (Q03181 whole entry, looked up): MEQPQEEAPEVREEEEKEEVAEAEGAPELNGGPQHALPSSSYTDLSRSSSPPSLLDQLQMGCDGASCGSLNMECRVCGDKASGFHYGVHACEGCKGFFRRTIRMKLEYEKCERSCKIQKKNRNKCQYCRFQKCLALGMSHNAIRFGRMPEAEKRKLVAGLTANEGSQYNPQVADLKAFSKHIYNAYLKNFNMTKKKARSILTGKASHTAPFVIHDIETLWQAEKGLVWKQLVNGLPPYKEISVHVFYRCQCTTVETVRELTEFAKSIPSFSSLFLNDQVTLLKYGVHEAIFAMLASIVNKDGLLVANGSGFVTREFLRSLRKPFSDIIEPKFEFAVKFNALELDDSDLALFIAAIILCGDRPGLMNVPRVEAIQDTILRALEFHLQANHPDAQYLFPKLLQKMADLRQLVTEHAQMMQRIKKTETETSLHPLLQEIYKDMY

For test [2], the target named is Glucocorticoid receptor (Homo sapiens) (UniProt P04150). Put plainly: qHTS assay for small molecule agonists of glucocorticoid receptor signaling (AID 588532; active means well fitted curve in the direction sought with a large enough effect in the signal ratio, with a control signal flat; the % refers to the signal ratio;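 further: 100% = dexamethasone at 0.1 µM and 0% = DMSO only wells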). The conditions noted are these: HeLa MMTV-bla, beta-lactamase ratio, agonist, 18 h; activation: stronger effect = higher value, percent of dexamethasone control, DMSO zero. An outline of the steps: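 Quantitative HTS using CellSensor MMTV-bla HeLa cells in charcoal/dextran-treated serum; compounds tested up to 92 uM. After 18 h at 37 C, CCF4 dye reported reporter induction.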
Glucocorticoid receptor (Homo sapiens), sequence (P04150 whole entry, looked up): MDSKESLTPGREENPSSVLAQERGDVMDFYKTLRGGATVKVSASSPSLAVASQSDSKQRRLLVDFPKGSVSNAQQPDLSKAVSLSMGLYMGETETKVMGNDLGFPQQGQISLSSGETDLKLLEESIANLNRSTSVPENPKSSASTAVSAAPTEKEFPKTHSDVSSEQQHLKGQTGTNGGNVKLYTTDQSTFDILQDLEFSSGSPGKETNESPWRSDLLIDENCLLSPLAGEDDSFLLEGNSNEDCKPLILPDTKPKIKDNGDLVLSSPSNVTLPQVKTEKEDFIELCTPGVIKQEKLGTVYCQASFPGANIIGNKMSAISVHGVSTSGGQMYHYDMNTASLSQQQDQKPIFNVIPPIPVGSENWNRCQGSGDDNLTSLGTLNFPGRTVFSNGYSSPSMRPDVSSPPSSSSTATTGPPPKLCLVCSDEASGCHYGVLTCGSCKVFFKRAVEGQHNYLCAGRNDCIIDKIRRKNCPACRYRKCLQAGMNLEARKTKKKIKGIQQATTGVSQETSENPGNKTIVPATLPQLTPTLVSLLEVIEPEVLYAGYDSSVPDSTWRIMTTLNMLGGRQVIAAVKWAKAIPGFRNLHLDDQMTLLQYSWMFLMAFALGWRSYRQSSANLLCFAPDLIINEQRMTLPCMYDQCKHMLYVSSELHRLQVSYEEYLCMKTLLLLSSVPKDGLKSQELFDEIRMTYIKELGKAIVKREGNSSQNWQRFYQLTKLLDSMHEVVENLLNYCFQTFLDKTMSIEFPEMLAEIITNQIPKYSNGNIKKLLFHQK
On the technique in general: qHTS replaces the single test concentration by a dilution series.

The target of test [3] is Peroxisome proliferator-activated receptor gamma (Homo sapiens) (UniProt P37231). Put plainly: qHTS assay for small molecule antagonists of peroxisome proliferator-activated receptor gamma signaling (AID 588537; active means well fitted inhibition curve with a large enough effect in the signal ratio, with a control signal flat, not every such curve was filed as active; the % refers to the signal ratio; further: potency means the concentration at half of the fitted maximal effect). An outline of the steps:
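Antagonist-mode β-lactamase reporter screen run as a titration series. HEK293 PPARγ-UAS-bla cells are stimulated with rosiglitazone (50 nM final) for 16 h, then CCF4 is read at 460/530 nm. Data are scaled between DMSO and rosiglitazone and fitted to the Hill equation.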

Test [4] concerns the target Vitamin D3 receptor (Homo sapiens) (UniProt P11473). Put plainly: qHTS assay for small molecule agonists of vitamin D receptor signaling (AID 588543).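 Further: 0% = DMSO basal and 100% = reference agonist control.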 An outline of the steps: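 Measured: β-lactamase reporter activity (CCF4, 405 nm excitation, 460/530 nm emission) in HEK293T VDR-UAS-bla cells after 16 h compound exposure at 37 °C. Normalization against 50 nM 1α,25-dihydroxyvitamin D3 and DMSO; Hill-fit EC50.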

The nature of test [5]: qHTS assay for small molecule agonists of retinoid X receptor alpha signaling (AID 588544). Further: potency means the concentration at half of the fitted maximal effect.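 On activation: 0% = DMSO basal wells and 100% = reference agonist.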 The conditions noted are these: HEK293T RXRa-UAS-bla, beta-lactamase reporter, 18 h; 530 nm emission.
Test [6] concerns the target Retinoic acid receptor RXR-alpha (Homo sapiens) (UniProt P19793). The test is described as above.
In test [7] the target is Thyroid hormone receptor beta (Homo sapiens) (UniProt P10828). Put plainly: qHTS assay for small molecule agonists of thyroid hormone receptor beta signaling (AID 588545).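 Further: 0% = DMSO only and 100% = 10 nM T3.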 An outline of the steps:
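Stimulation of a TR-driven beta-lactamase reporter was quantified in GripTite HEK 293 cells. Compound series ran for 18 hrs; curves were normalized to T3 and DMSO controls and fitted to yield EC50.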

Test [8] is described as follows: qHTS assay for small molecule activators of the nuclear factor-kappa B (NF-kB) signaling pathway (AID 651749; active means well fitted activation curve with a large enough effect in the signal ratio; the % refers to the signal ratio; further: series mostly up to about 77 µM; % of control where 0% means no effect). The conditions noted are these: NF-kB-bla ME-180 cells, beta-lactamase FRET ratio, 16 h; activation: stronger effect = higher value. An outline of the steps: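 Activation measured after 16 hr compound treatment at 37C, 5% CO2, of 2,000 ME-180 cells/well stably expressing an NF-kB response element–driven beta-lactamase reporter, via FRET-disruption fluorescence.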

The target of test [9] is Peroxisome proliferator-activated receptor alpha (Homo sapiens) (UniProt Q07869). Put plainly: qHTS assay for small molecule agonists of the peroxisome proliferator-activated receptor alpha (PPARalpha) signaling pathway (AID 651778; active means well fitted curve in the direction sought with a large enough effect; an effect the other way counts as inactive or inconclusive; further: % of control where 0% means no effect). The conditions noted are these: PathHunter PPARalpha complementation, chemiluminescence, 6 h; max response: stronger effect = higher value. An outline of the steps:
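Chemiluminescence from complemented enzyme reported PPARalpha activation in cells after 6 hr of compound treatment at 37 C. The detection reagent was incubated for 60 min at room temperature, and compounds were scored as agonists.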

Test [10] is described as follows: qHTS assay for small molecule agonists of the antioxidant response element (ARE) signaling pathway measured by Nrf2-dependant transcriptional activity (AID 720636; active means well fitted curve in the direction sought with a large enough effect in the repeat runs; an effect the other way counts as inactive or inconclusive; further: % of control where 0% means no effect). An outline of the steps: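 Quantitative HTS format in HepG2 cells stably expressing an ARE-luciferase reporter; 16 hr compound treatment at 37 C, luciferase signal detected with ONE-Glo.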
Test [11] can be described thus: qHTS assay for small molecule agonists of the antioxidant response element (ARE) signaling pathway measured by Nrf2-dependant transcriptional activity - cell viability counter screen (AID 720653; active means well fitted curve in the direction sought with a large enough effect in the repeat runs; an effect the other way counts as inactive or inconclusive; further: on the % scale 0 is the no-effect control and ±100 the full control effect). As to conditions: ARE-bla HepG2 viability, CellTiter-Glo ATP luminescence, 16 h; max response: stronger effect = lower value. An outline of the steps:
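Cytotoxicity counter screen: intracellular ATP quantified by CellTiter-Glo luminescence in the same ARE-bla HepG2 plates, after 16 h compound exposure and a 2 h beta-lactamase substrate step.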

Test [12] can be described thus: qHTS assay for cell viability of HEK293 cells (AID 743288; active means well fitted curve in the direction sought with a large enough effect; an effect the other way counts as inactive or inconclusive; further: on the % scale 0 is the no-effect control and ±100 the full control effect; nearly all actives have a fitted effect of over 50% in size). As to conditions: ATP luminescence (CellTiter-Glo), 18 h; max response: stronger effect = lower value. An outline of the steps: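 HEK293, 18 h, 37 C, ATP luminescence. Cells at 2,000/well were allowed at least 5 h to settle before dosing; CellTiter-Glo developed 30 min at RT.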
Test [13] deals with Glucocorticoid receptor (Homo sapiens) (UniProt P04150). Put plainly: qHTS assay for small molecule antagonists of glucocorticoid receptor signaling (AID 588533; active means well fitted inhibition curve with a large enough effect in the signal ratio, with a control signal flat, not every such curve was filed as active; the % refers to the signal ratio;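 further: cells stimulated with 2 nM dexamethasone as agonist; on the % scale 0 is the no-effect control and ±100 the full control effect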). An outline of the steps: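 Antagonist-mode qHTS: compound titrations added to GRE-bla HeLa cells, then dexamethasone 2 nM final; 18 h, 37 C. CCF4 FRET fluorescence normalized to dexamethasone and DMSO; IC50 from Hill fit.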

The target of test [14] is Vitamin D3 receptor (Homo sapiens) (UniProt P11473). Put plainly: qHTS assay for small molecule antagonists of vitamin D receptor signaling (AID 588541).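 Further: receptor activated by calcitriol during compound treatment; series mostly up to about 77 µM; on the % scale 0 is the no-effect control and ±100 the full control effect.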 An outline of the steps: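 Antagonist-mode beta-lactamase reporter assay: HEK293T VDR-UAS-bla cells were exposed to titrated compound alongside 1-alpha,25-dihydroxyvitamin D3 at 3 nM final for 16 h. Values were normalized to the 50 nM agonist control and DMSO basal, with IC50 and efficacy from Hill equation fits.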
Vitamin D3 receptor (Homo sapiens), sequence (P11473 whole entry, looked up): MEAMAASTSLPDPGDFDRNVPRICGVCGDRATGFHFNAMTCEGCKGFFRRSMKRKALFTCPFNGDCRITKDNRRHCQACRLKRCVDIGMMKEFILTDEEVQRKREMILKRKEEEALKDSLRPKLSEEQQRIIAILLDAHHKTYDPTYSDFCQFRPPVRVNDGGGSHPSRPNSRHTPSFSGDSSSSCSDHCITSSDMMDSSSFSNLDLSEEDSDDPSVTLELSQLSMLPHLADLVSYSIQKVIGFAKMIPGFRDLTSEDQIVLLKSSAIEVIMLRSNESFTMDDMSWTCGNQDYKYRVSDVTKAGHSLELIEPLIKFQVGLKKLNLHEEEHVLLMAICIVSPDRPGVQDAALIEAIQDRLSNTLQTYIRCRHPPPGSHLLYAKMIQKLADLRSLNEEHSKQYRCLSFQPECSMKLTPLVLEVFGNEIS

Test [15] can be described thus: qHTS assay for small molecule antagonists of retinoid X receptor alpha signaling (AID 588546; active means well fitted inhibition curve with a large enough effect in the signal ratio, with a control signal flat, not every such curve was filed as active; the % refers to the signal ratio;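 further: cells stimulated with 9-cis-retinoic acid as agonist; on the % scale 0 is the no-effect control and ±100 the full control effect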). The conditions noted are these: HEK293T RXRa-UAS-bla, beta-lactamase ratio, antagonist mode; measured here: W530 green channel, cytotoxicity proxy. An outline of the steps: (§1)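 Beta-lactamase reporter inhibition, read as CCF4 fluorescence ratio (ex 405, em 460/530 nm) after 2 h at RT. HEK293T UAS-bla cells, 2500/well, were stimulated with 9-cis-RA at 500 or 100 nM final alongside test compound for 18 h at 37 C.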

For test [16], the target named is Retinoic acid receptor RXR-alpha (Homo sapiens) (UniProt P19793). The description is as above. As to conditions: HEK293T RXRa-UAS-bla, beta-lactamase ratio, antagonist mode. An outline of the steps:
as §1

Test [17] is described as follows: qHTS assay for small molecule agonists of the antioxidant response element (ARE) signaling pathway (AID 651741; active means well fitted activation curve with a large enough effect in the signal ratio; the % refers to the signal ratio; further: potency means the concentration at half of the fitted maximal effect; on activation: % of control where 0% means no effect). An outline of the steps: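 Beta-lactamase reporter under ARE control in HepG2 cells, 2,000 per well, was induced by 16 h compound treatment at 37 C. Read-out was fluorescence from LiveBLAzer B/G FRET substrate after 2 h at room temperature.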
Test [18] can be described thus: qHTS assay for small molecule activators of the p53 signaling pathway (AID 651743; active means well fitted activation curve with a large enough effect in the signal ratio, not every such curve was filed as active; the % refers to the signal ratio; further: series mostly up to about 92 µM; % of control where 0% means no effect). As to conditions: HCT-116 p53RE-bla, beta-lactamase FRET ratio, 16 h; activation: stronger effect = higher value. An outline of the steps:
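After 16 hours compound treatment at 37 C, HCT-116 cells stably expressing p53RE-driven beta-lactamase were loaded with LiveBLAzer B/G FRET substrate for 2 hours at room temperature. Fluorescence intensity served as the p53 activation read-out.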

Test [19] can be described thus: qHTS assay for cell viability of the p53RE-bla HCT-116 cell line (AID 743292; active means well fitted curve in the direction sought with a large enough effect; an effect the other way counts as inactive or inconclusive; further: on the % scale 0 is the no-effect control and ±100 the full control effect; nearly all actives have a fitted effect of over 55% in size). An outline of the steps:
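Viability of compound-treated p53RE-bla HCT-116 cells is taken from ATP-dependent luciferase luminescence. Treatment lasts 16 h at 37 C after a 5 h settling period; detection follows 30 min at room temperature.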

The target in test [20] is Nuclear receptor subfamily 1 group I member 2 (Rattus norvegicus) (UniProt Q9R1A7). Put plainly: qHTS assay for small molecule activators of the rat pregnane X receptor (rPXR) signaling pathway (AID 651751; call rule not given here; further: 0% is about no effect). The conditions noted are these: rPXR reporter cells, luciferase (One-Glo), 24 h.
Nuclear receptor subfamily 1 group I member 2 (Rattus norvegicus), sequence (Q9R1A7 whole entry, looked up): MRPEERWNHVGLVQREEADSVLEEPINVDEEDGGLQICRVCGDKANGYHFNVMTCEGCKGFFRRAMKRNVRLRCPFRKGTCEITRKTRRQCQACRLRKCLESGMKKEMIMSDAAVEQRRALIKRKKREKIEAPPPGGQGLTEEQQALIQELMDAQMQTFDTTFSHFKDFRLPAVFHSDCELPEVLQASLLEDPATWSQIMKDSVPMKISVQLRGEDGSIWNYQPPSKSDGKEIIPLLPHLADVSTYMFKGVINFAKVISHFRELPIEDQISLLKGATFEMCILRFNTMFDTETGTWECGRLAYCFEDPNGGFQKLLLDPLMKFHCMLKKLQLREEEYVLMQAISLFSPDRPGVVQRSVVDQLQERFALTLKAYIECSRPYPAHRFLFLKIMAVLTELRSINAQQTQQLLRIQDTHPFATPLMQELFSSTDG
The nature of test [21]: qHTS assay for small molecule activators of the human pregnane X receptor (PXR) signaling pathway (AID 720659; call rule not given here; further: 0% is about no effect).
Test [22] can be described thus: qHTS assay for small molecule antagonists of peroxisome proliferator-activated receptor delta signaling (AID 588535; active means well fitted inhibition curve with a large enough effect in the signal ratio, with a control signal flat, not every such curve was filed as active; the % refers to the signal ratio;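 on max response: cells co-treated with a PPAR-delta agonist as stimulator during compound exposure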). As to conditions: HEK293T PPARd-UAS-bla, beta-lactamase FRET ratio, 18 h; 460 nm channel. An outline of the steps: (§2)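 Titrations were run on PPAR-delta-UAS-bla HEK293T cells in charcoal/dextran-stripped serum, incubated 18 h at 37 C. CCF4 fluorescence (460/530 nm) after 2 h RT; Hill equation yields IC50 and maximal response.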

In test [23] the target is Peroxisome proliferator-activated receptor delta (Homo sapiens) (UniProt Q03181). The test is described as above. An outline of the steps: as §2
Test [24] is described as follows: qHTS assay for environmental chemicals that activate the Aryl hydrocarbon Receptor (AhR) signaling pathway (AID 651777; active means well fitted curve in the direction sought with a large enough effect; an effect the other way counts as inactive or inconclusive; further: % of control where 0% means no effect; nearly all actives have a fitted effect of over 15% in size). As to conditions: 1A2-DRE human hepatoma cells, luciferase, 24 h; activation: stronger effect = higher value. An outline of the steps:
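Quantitative HTS in stably transfected human liver-derived cells whose luciferase gene sits downstream of the CYP1A2 promoter and dioxin response element. After 24 hr exposure at 37 C, One-Glo luminescence was measured.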

Records with an inconclusive call do not appear. Activity calls are given as the source filed them. Unless noted, the call rests on the fitted dose curve.

Retinoic acid receptor RXR-alpha (Homo sapiens), sequence (P19793 whole entry, looked up): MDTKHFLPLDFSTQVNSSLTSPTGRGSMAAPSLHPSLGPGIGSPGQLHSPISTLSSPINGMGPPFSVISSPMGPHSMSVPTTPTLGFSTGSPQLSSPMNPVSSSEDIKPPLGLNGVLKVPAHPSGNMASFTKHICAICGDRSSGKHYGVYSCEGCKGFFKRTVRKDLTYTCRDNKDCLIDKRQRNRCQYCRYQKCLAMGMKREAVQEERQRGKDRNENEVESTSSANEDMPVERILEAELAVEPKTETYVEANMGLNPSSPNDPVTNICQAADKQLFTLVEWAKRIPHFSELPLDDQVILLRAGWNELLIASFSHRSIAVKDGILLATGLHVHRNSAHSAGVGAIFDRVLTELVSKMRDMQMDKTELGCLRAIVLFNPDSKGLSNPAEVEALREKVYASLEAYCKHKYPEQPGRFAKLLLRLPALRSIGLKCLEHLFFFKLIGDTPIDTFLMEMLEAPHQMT
Thyroid hormone receptor beta (Homo sapiens), sequence (P10828 whole entry, looked up): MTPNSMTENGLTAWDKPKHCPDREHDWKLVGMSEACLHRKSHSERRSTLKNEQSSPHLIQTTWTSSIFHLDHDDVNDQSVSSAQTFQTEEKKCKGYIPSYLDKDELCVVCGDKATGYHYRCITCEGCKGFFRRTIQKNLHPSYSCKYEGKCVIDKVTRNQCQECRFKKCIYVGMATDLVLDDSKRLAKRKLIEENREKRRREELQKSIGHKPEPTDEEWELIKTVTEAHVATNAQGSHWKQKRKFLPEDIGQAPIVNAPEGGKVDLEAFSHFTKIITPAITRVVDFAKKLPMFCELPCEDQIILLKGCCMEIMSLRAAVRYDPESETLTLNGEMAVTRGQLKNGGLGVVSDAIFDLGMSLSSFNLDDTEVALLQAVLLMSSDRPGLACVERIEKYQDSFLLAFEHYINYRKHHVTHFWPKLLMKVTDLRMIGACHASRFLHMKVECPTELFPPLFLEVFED
Peroxisome proliferator-activated receptor alpha (Homo sapiens), sequence (Q07869 whole entry, looked up): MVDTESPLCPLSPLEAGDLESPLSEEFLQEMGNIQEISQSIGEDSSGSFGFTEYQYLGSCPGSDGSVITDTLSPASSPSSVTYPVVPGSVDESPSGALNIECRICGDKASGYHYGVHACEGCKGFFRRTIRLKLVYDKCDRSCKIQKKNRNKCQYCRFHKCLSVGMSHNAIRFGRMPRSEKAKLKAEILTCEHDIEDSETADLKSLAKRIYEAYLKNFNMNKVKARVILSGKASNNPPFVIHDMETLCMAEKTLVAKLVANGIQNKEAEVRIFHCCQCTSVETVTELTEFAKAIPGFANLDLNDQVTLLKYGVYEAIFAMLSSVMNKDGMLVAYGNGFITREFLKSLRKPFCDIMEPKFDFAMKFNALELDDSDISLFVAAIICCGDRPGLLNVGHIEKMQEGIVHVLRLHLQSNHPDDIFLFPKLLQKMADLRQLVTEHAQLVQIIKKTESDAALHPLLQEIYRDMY
Peroxisome proliferator-activated receptor gamma (Homo sapiens), sequence (P37231 whole entry, looked up): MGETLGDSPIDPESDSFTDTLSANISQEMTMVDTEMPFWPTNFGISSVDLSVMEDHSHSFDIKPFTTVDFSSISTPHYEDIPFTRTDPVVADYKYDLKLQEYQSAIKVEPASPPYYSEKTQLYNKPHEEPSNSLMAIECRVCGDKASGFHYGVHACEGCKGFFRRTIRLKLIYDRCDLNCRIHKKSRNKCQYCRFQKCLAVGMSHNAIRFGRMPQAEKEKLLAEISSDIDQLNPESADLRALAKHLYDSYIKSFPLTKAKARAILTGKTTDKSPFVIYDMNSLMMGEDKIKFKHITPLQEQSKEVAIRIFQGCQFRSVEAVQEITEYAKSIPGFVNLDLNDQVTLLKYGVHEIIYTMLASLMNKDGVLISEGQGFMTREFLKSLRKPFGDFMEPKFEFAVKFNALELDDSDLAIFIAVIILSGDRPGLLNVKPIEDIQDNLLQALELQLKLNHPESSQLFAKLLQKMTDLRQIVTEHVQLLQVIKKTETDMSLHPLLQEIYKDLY

`Cc1cc(C)cc(O)c1`: the result in test [1] was inactive.

For `CN(C)c1cccc(O)c1`, the outcome in [1] was inactive.

`N#Cc1c[nH]cc1-c1cccc2c1OC(F)(F)O2`: the activation in test [2] was -6.3% (inactive); in test [8] it was -3.39% (inactive). For the same molecule, the results for the Potency in test [3] and in [6] were 31.6 µM (active) and 2.24 µM (active), respectively. Also, the result in test [4] was inactive. Besides, the max response in test [5] was -13.3%; in [9] it was -0.738% (inactive); in [11], -6.59% (inactive); in [12], -14.2% (inactive). For the same molecule, the Potency entry in test [7] and in test [10] was “inactive” throughout.

As to `NC(=O)NC(N)=O`, the result in test [1] was inactive.

`CC(C)(C)OOC(C)(C)CCC(C)(C)OOC(C)(C)C`: the Potency result in test [13], in test [14], in [6], in test [7], in test [17] and in test [10] was “inactive” in each case. Also, the Potency result in test [19] is “inactive”. Further, the outcome in test [4] and in test [21] was inactive. Further, the max response in test [5] was -2.41%; in [15], -4.8%; in [16], -1.22% (inactive); in [9], 0.675% (inactive); in test [11] it was -14% (inactive); in test [12], 0.0033% (inactive). Moreover, the max response in [20] was -1.16% (inactive). The activation in test [18] is 2.86% (inactive).

Consider `Cc1cccc(C(=O)O)c1`, for which the molecule was classed as inactive in test [1].

Take `C=CC(=O)NC(C)(C)CS(=O)(=O)O`: the molecule was classed as inactive in test [1].

Consider `Oc1ccc(C(c2ccc(O)cc2)(C(F)(F)F)C(F)(F)F)cc1`, for which the activation in [2] is -15.3% (inactive); in [18] it was 22.5% (inactive); in [8], -2.42% (inactive); in [24], 0.672% (inactive). The result in [1] and in test [4] was inactive. Further, the max response in test [22] is -38.3%; in test [9], -3.57% (inactive); in test [11], -1.13% (inactive); in test [12], -18.6% (inactive); in [20], 0.831% (inactive). Further, the Potency result in test [23], in test [14], in test [7], in test [10] and in [19] was “inactive” in each case. Moreover, in test [17], the Potency is 48.6 µM (active).
